Experimental data: PubChem BioAssay AID1159580 (chemical genetic matrix, 2015)
Where “and” joins values, the source holds several entries; their conditions need not be identical. Equal values may be shown once. Among all 5,500 compounds or so, about 2,000 (36%) were called active. About 18% were inconclusive and are not listed. Rule as the data show it: active = normalized growth mostly below about 0.91 (no sharp cut-off); inconclusive = no clear call, values can overlap the other calls; inactive = mostly above about 0.92. The list shows a part of the results.

Experiment: chemical genetic growth profiling, strain panel (AID 1159580);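 also: tested at 20 µM; growth read once vehicle control cultures reached saturation at 30 °C; 1 = growth at the plate median or of vehicle wells; lower values mean less growth of the strain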
Conditions: S. cerevisiae deletion strains, growth OD

Measured: normalized growth

O=C(/C=C/C=C/c1ccc2c(c1)OCO2)N1CCCCC1
0.779 (active) and 0.987 (inactive): locus YJL095W, strain BCK1, stronger effect = lower value
active: locus YAL026C, strain drs2, stronger effect = lower value 0.885 | locus YBR009C, strain hhf1, stronger effect = lower value 0.907 | locus YCL011C, strain gbp2, stronger effect = lower value 0.889 | locus YCL069W, strain vba3, stronger effect = lower value 0.904 | locus YDR137W, strain rgp1, stronger effect = lower value 0.687 | locus YDR195W, strain ref2 1.23 [resistant] | locus YDR318W, strain mcm21, stronger effect = lower value 0.895 | locus YDR392W, strain spt3, stronger effect = lower value 0.599 | locus YDR502C, strain sam2, stronger effect = lower value 0.888 | locus YER015W, strain faa2, stronger effect = lower value 0.922 | locus YER155C, strain BEM2 (second series), stronger effect = lower value 0.696 | locus YGL086W, strain mad1, stronger effect = lower value 0.923 | locus YGL253W, strain hxk2, stronger effect = lower value 0.873 | locus YGR135W, strain pre9, stronger effect = lower value 0.886 | locus YGR229C, strain SMI1, stronger effect = lower value 0.732 | locus YGR252W, strain gcn5, stronger effect = lower value 0.732 | locus YHR142W, strain chs7, stronger effect = lower value 0.857 | locus YJL129C, strain trk1, stronger effect = lower value 0.855 | locus YJL164C, strain tpk1, stronger effect = lower value 0.904
inactive: locus YAL013W, strain DEP1, stronger effect = lower value 0.962 | locus YAL021C, strain ccr4, stronger effect = lower value 0.965 | locus YAL030W, strain snc1, stronger effect = lower value 0.959 | locus YBL061C, strain skt5, stronger effect = lower value 0.949 | locus YBR021W, strain FUR4, stronger effect = lower value 0.893 | locus YBR023C, strain chs3, stronger effect = lower value 0.92 | locus YBR171W, strain sec66, stronger effect = lower value 0.91 | locus YBR229C, strain ROT2, stronger effect = lower value 0.969 | locus YBR231C, strain swc5, stronger effect = lower value 0.951 | locus YBR279W, strain paf1, stronger effect = lower value 0.952 | locus YCL016C, strain dcc1, stronger effect = lower value 0.915 | locus YCL029C, strain bik1, stronger effect = lower value 0.954 | locus YCL061C, strain MRC1, stronger effect = lower value 0.943 | locus YCR088W, strain abp1, stronger effect = lower value 0.945 | locus YDL005C, strain med2, stronger effect = lower value 0.975 | locus YDL035C, strain GPR1, stronger effect = lower value 0.922 | locus YDL040C, strain nat1, stronger effect = lower value 0.966 | locus YDL074C, strain BRE1, stronger effect = lower value 0.835 | locus YDL101C, strain DUN1, stronger effect = lower value 0.969 | locus YDL134C, strain PPH21, stronger effect = lower value 0.944 | locus YDL185W, strain tfp1, stronger effect = lower value 0.94 | locus YDL192W, strain arf1, stronger effect = lower value 0.939 | locus YDR001C, strain nth1, stronger effect = lower value 0.936 | locus YDR069C, strain doa4, stronger effect = lower value 0.998 | locus YDR101C, strain arx1, stronger effect = lower value 0.931 | locus YDR150W, strain NUM1, stronger effect = lower value 0.986 | locus YDR159W, strain sac3, stronger effect = lower value 0.955 | locus YDR162C, strain NBP2, stronger effect = lower value 0.93 | locus YDR297W, strain sur2, stronger effect = lower value 0.965 | locus YDR334W, strain swr1, stronger effect = lower value 0.968 | locus YDR335W, strain msn5, stronger effect = lower value 0.96 | locus YDR388W, stronger effect = lower value 0.931 | locus YEL003W, strain gim4, stronger effect = lower value 0.94 | locus YEL037C, strain rad23, stronger effect = lower value 0.946 | locus YEL061C, strain CIN8 (second series), stronger effect = lower value 0.969 | locus YEL061C, strain CIN8, stronger effect = lower value 0.971 | locus YER016W, strain bim1, stronger effect = lower value 0.948 | locus YER110C, stronger effect = lower value 0.951 | locus YER111C, strain swi4, stronger effect = lower value 0.986 | locus YER155C, strain BEM2, stronger effect = lower value 0.963 | locus YER167W, strain BCK2, stronger effect = lower value 0.907 | locus YFR010W, strain ubp6, stronger effect = lower value 0.974 | locus YGL078C, strain dbp3, stronger effect = lower value 0.957 | locus YGL167C, strain pmr1, stronger effect = lower value 0.945 | locus YGL173C, strain kem1, stronger effect = lower value 0.926 | locus YGL227W, strain vid30, stronger effect = lower value 0.948 | locus YGL240W, strain doc1, stronger effect = lower value 0.919 | locus YGL248W, strain PDE1, stronger effect = lower value 0.938 | locus YGR078C, strain PAC10, stronger effect = lower value 0.871 | locus YHR013C, strain ard1, stronger effect = lower value 0.951 | locus YHR027C, strain rpn1, stronger effect = lower value 0.959 | locus YHR030C, strain SLT2, stronger effect = lower value 0.939 and 0.975 | locus YHR079C, strain IRE1 (second series), stronger effect = lower value 0.937 | locus YHR079C, strain IRE1, stronger effect = lower value 0.977 | locus YHR094C, strain hxt1, stronger effect = lower value 0.954 | locus YHR129C, strain ARP1, stronger effect = lower value 0.973 | locus YHR200W, strain rpn10, stronger effect = lower value 0.925 | locus YIL066C, strain RNR3, stronger effect = lower value 0.94 | locus YIL073C, strain SPO22, stronger effect = lower value 0.864 | locus YIL125W, strain kgd1, stronger effect = lower value 0.96 | locus YIR030C, strain dcg1, stronger effect = lower value 0.941 | locus YJL092W, strain hpr5, stronger effect = lower value 0.947 | locus YJL095W, strain BCK1 (second series), stronger effect = lower value 0.935 | locus YJL115W, strain asf1, stronger effect = lower value 0.984 | locus YJL134W, strain LCB3, stronger effect = lower value 0.978 | locus YJL154C, strain vps35, stronger effect = lower value 0.96 | locus YJL166W, strain qcr8, stronger effect = lower value 0.93 | locus YJL168C, strain set2, stronger effect = lower value 0.945 | locus YJL187C, strain SWE1 (second series), stronger effect = lower value 0.942 | locus YJL187C, strain SWE1, stronger effect = lower value 0.967 | locus YJR043C, strain POL32, stronger effect = lower value 0.862 | locus YJR066W, strain TOR1, stronger effect = lower value 0.955
